Data: PubChem BioAssay (EPA / NIEHS)
Inconclusive results are not listed. Activity calls are given as the source filed them. Rule for the calls: active = hit-call score of the fitted dose curve at least 0.9, where 1 is the maximum; inconclusive = response in the unintended direction; inactive = score below 0.9.

Legend:
[1] = target: Tyrosine-protein phosphatase non-receptor type 11 (Homo sapiens) (UniProt Q06124); experiment: NVS_ENZ_hPTPN11: NovaScreen (NVS) Enzymatic Assay for human Protein Tyrosine Phosphatase Non-receptor Type 11 (PTPN11) (AID 2283202)
Description: NVS_ENZ_hPTPN11 is a biochemical, single-readout assay that uses extracted gene-proteins in a cell-free assay. Measurements were taken 0.5 hour after chemical dosing in a 384-well plate.NVS_ENZ_hPTPN11 is one of one assay component(s) measured or calculated from the NVS_ENZ_hPTPN11 assay. It is designed to make measurements of enzyme activity, a form of enzyme reporter, as detected with fluorescence intensity signals by Fluorescence and electrophoretic mobility shift technology.Data from the assay component NVS_ENZ_hPTPN11 was analyzed into 1 assay endpoint. This assay endpoint, NVS_ENZ_hPTPN11, was analyzed in the positive analysis fitting direction relative to DMSO as the negative control and baseline of activity. Using a type of enzyme reporter, loss-of-signal activity can be used to understand changes in the enzymatic activity as they relate to the gene PTPN11. Furthermore, this assay endpoint can be referred to as a primary readout, because this assay has produced multiple assay endpoints where this one serves a enzymatic activity function. To generalize the intended target to other relatable targets, this assay endpoint is annotated to the phosphatase intended target family, where the subfamily is non-receptor tyrosine phosphatase.
Binding assays used specific radioligands (tritiated, iodinated) with non-radioactive competitive displacement ligands in agonist or antagonist protocols (as indicated) and various reference compounds and inhibitors to titrate specific binding to receptors and transporters. Most enzyme assays (CYPs, kinases, phosphatases, proteases, HDACs) used recombinant protein and specific substrates (fluorescence mostly, some colorimetric and radioactive) and inhibitors, followed by a biochemical separation of substrate and product. All assays for the biochemical HTS were initially run in duplicate at a single concentration (10 uM for CYP450 assays and 25 uM for all others). Assay-chemical combinations meeting a pre-defined threshold (e.g., 30% inhibition and other criteria defined below) were then run in singleton concentration-response format with maximum concentration of 20 uM for CYPs and 50 uM for all others. Each assay was run with positive and negative controls, and concurrent controls on every plate. The follow-up (secondary) screen tested active chemical-pairs in concentration series, as well as a few additional assays not tested in the primary screen, some selected negative inactives, and several cases re-run in the concentration series for confirmatory purposes.

[2] = target: human Protein Tyrosine Phosphatase Non-receptor Type 4 (PTPN4), PTPN4 (gene 5775) (UniProt P29074); experiment: NVS_ENZ_hPTPN4: NovaScreen (NVS) Enzymatic Assay for human Protein Tyrosine Phosphatase Non-receptor Type 4 (PTPN4) (AID 2283208)
Method in brief: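 Cell-free assay of PTPN4 expressed in Sf9 cells, using a fluorescent substrate with product separated by mobility shift; read 1.33 h after dosing. Single-point screen at 25 uM, then concentration-response up to 50 uM. Loss of signal relative to DMSO.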

[3] = target: human Protein Tyrosine Phosphatase Non-receptor Type 6 (PTPN6), PTPN6 (gene 5777) (UniProt P29350); experiment: NVS_ENZ_hPTPN6: NovaScreen (NVS) Enzymatic Assay for human Protein Tyrosine Phosphatase Non-receptor Type 6 (PTPN6) (AID 2283210)
Method in brief: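 Cell-free assay with recombinant PTPN6 expressed in SF9 cells, fluorescent substrate, product separated from substrate by electrophoretic mobility shift; read 1.33 hours after dosing. Primary screen in duplicate at 25 uM, actives retested in concentration series; DMSO baseline.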

[4] = target: Tyrosine-protein phosphatase non-receptor type 12 (Homo sapiens) (UniProt Q05209); experiment: NVS_ENZ_hPTPN12: NovaScreen (NVS) Enzymatic Assay for human Protein Tyrosine Phosphatase Non-receptor Type 12 (PTPN12) (AID 2283204)
Method in brief: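 Single-concentration duplicates (25 uM) preceded singleton concentration-response up to 50 uM for chemicals passing threshold. Cell-free recombinant PTPN12 activity was read 1.33 h after dosing via fluorescence after mobility-shift separation; loss of signal versus DMSO.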

[5] = target: Tyrosine-protein phosphatase non-receptor type 13 (Homo sapiens) (UniProt Q12923); experiment: NVS_ENZ_hPTPN13: NovaScreen (NVS) Enzymatic Assay for human Protein Tyrosine Phosphatase Non-receptor Type 13 (PTPN13) (AID 2283205)
Method in brief: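 Cell-free assay of recombinant human PTPN13 with a fluorescent substrate, product separated by electrophoretic mobility shift and read 0.5 h after dosing. Primary screen at 25 uM in duplicate, then concentration-response up to 50 uM. Loss of signal fitted against DMSO.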

[6] = target: human Protein Tyrosine Phosphatase Receptor Type F (PTPRF), PTPRF (gene 5792) (UniProt P10586); experiment: NVS_ENZ_hPTPRF: NovaScreen (NVS) Enzymatic Assay for human Protein Tyrosine Phosphatase Receptor Type F (PTPRF) (AID 2283213)
Method in brief: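 Cell-free fluorescence enzyme assay with recombinant protein and substrate; product separated by electrophoretic mobility shift. Read 1 h after dosing, single 25 uM duplicate screen, then concentration-response up to 50 uM; loss of signal vs DMSO.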

[7] = target: human Protein Tyrosine Phosphatase Non-receptor Type 1 (PTPN1), PTPN1 (gene 5770) (UniProt P18031); experiment: NVS_ENZ_hPTPN1: NovaScreen (NVS) Enzymatic Assay for human Protein Tyrosine Phosphatase Non-receptor Type 1 (PTPN1) (AID 2283201)
Method in brief: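 Cell-free fluorogenic-substrate activity assay on recombinant enzyme, read 1.33 h after dosing by fluorescence and electrophoretic mobility shift; loss of signal vs DMSO baseline. Primary screen in duplicate at 25 uM, hits then run in concentration-response up to 50 uM.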

[8] = target: Tyrosine-protein phosphatase non-receptor type 14 (Homo sapiens) (UniProt Q15678); experiment: NVS_ENZ_hPTPN14: NovaScreen (NVS) Enzymatic Assay for human Protein Tyrosine Phosphatase Non-receptor Type 14 (PTPN14) (AID 2283206)
Method in brief: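 Cell-free recombinant human PTPN14 with fluorescent substrate, read 0.5 h after dosing by fluorescence and electrophoretic mobility shift separating substrate from product. Primary screen at 25 uM in duplicate; hits run to 50 uM maximum; loss of signal versus DMSO.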

[9] = target: human Rho Associated Coiled-coil Containing Protein Kinase 1 (ROCK1), ROCK1 (gene 6093) (UniProt Q13464); experiment: NVS_ENZ_hROCK1: NovaScreen (NVS) Enzymatic Assay for human Rho Associated Coiled-coil Containing Protein Kinase 1 (ROCK1) (AID 2283214)
Method in brief: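 Cell-free recombinant human ROCK1 activity assay; fluorescent substrate and product separated by electrophoretic mobility shift, read 1 h after dosing. Screened in duplicate at 25 uM; loss of signal versus DMSO baseline scored as inhibition.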

[10] = target: human Protein Tyrosine Phosphatase Receptor Type B (PTPRB), PTPRB (gene 5787) (UniProt P23467); experiment: NVS_ENZ_hPTPRB: NovaScreen (NVS) Enzymatic Assay for human Protein Tyrosine Phosphatase Receptor Type B (PTPRB) (AID 2283211)
Description: NVS_ENZ_hPTPRB is a biochemical, single-readout assay that uses extracted gene-proteins in a cell-free assay. Measurements were taken 1 hour after chemical dosing in a 384-well plate.NVS_ENZ_hPTPRB is one of one assay component(s) measured or calculated from the NVS_ENZ_hPTPRB assay. It is designed to make measurements of enzyme activity, a form of enzyme reporter, as detected with fluorescence intensity signals by Fluorescence and electrophoretic mobility shift technology.Data from the assay component NVS_ENZ_hPTPRB was analyzed into 1 assay endpoint. This assay endpoint, NVS_ENZ_hPTPRB, was analyzed in the positive analysis fitting direction relative to DMSO as the negative control and baseline of activity. Using a type of enzyme reporter, loss-of-signal activity can be used to understand changes in the enzymatic activity as they relate to the gene PTPRB. Furthermore, this assay endpoint can be referred to as a primary readout, because this assay has produced multiple assay endpoints where this one serves a enzymatic activity function. To generalize the intended target to other relatable targets, this assay endpoint is annotated to the phosphatase intended target family, where the subfamily is receptor tyrosine phosphatase. […]

Chain of human Protein Tyrosine Phosphatase Receptor Type F (PTPRF), PTPRF (gene 5792) (P10586 whole entry, looked up): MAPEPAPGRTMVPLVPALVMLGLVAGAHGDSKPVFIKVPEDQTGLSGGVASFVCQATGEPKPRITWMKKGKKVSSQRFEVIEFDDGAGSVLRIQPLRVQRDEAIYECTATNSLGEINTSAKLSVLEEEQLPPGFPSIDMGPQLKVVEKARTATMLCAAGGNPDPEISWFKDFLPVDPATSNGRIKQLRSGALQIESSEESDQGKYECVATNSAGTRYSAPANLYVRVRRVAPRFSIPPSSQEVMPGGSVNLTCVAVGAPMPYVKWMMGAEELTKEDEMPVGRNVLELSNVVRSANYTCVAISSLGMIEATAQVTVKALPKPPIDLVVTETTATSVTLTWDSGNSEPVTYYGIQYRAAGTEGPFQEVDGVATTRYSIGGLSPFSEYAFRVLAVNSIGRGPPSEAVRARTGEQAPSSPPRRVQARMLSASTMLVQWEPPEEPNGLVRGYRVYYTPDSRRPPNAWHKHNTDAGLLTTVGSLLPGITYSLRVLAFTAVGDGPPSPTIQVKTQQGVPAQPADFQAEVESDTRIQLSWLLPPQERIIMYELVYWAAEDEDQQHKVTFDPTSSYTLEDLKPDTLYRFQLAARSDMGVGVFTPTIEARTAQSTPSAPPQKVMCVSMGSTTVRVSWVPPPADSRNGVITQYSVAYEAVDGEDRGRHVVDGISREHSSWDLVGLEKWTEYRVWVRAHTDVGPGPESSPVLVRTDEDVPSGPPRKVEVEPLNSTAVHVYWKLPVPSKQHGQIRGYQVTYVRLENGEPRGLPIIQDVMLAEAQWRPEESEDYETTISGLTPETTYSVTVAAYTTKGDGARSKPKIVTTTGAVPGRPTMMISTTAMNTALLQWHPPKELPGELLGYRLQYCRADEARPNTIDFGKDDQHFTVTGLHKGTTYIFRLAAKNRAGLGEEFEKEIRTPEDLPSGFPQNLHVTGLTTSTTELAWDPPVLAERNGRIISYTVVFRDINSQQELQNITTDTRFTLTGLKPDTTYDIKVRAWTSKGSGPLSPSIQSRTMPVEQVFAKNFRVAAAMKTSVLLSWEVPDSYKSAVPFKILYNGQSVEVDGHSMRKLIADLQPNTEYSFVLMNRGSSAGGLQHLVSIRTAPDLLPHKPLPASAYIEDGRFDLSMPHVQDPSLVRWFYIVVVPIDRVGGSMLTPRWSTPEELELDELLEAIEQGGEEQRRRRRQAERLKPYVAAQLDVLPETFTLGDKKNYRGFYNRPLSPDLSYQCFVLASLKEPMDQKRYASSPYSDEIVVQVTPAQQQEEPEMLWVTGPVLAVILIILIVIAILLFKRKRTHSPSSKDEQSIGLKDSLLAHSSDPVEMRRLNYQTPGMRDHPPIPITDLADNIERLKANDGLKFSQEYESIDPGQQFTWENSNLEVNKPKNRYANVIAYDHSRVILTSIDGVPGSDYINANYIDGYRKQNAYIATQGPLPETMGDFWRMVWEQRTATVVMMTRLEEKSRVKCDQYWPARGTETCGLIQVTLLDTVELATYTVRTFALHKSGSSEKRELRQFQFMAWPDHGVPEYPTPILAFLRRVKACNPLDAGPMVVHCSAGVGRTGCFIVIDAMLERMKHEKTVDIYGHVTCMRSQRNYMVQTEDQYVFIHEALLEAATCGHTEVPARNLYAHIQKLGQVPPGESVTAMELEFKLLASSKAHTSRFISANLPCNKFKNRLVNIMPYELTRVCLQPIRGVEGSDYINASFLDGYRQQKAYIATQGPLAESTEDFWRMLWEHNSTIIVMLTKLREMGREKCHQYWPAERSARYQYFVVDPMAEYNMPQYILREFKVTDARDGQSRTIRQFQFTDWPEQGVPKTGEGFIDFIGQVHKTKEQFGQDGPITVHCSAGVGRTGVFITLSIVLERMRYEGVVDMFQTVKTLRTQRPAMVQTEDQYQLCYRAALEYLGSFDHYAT
Chain of Tyrosine-protein phosphatase non-receptor type 13 (Homo sapiens) (Q12923 whole entry, looked up): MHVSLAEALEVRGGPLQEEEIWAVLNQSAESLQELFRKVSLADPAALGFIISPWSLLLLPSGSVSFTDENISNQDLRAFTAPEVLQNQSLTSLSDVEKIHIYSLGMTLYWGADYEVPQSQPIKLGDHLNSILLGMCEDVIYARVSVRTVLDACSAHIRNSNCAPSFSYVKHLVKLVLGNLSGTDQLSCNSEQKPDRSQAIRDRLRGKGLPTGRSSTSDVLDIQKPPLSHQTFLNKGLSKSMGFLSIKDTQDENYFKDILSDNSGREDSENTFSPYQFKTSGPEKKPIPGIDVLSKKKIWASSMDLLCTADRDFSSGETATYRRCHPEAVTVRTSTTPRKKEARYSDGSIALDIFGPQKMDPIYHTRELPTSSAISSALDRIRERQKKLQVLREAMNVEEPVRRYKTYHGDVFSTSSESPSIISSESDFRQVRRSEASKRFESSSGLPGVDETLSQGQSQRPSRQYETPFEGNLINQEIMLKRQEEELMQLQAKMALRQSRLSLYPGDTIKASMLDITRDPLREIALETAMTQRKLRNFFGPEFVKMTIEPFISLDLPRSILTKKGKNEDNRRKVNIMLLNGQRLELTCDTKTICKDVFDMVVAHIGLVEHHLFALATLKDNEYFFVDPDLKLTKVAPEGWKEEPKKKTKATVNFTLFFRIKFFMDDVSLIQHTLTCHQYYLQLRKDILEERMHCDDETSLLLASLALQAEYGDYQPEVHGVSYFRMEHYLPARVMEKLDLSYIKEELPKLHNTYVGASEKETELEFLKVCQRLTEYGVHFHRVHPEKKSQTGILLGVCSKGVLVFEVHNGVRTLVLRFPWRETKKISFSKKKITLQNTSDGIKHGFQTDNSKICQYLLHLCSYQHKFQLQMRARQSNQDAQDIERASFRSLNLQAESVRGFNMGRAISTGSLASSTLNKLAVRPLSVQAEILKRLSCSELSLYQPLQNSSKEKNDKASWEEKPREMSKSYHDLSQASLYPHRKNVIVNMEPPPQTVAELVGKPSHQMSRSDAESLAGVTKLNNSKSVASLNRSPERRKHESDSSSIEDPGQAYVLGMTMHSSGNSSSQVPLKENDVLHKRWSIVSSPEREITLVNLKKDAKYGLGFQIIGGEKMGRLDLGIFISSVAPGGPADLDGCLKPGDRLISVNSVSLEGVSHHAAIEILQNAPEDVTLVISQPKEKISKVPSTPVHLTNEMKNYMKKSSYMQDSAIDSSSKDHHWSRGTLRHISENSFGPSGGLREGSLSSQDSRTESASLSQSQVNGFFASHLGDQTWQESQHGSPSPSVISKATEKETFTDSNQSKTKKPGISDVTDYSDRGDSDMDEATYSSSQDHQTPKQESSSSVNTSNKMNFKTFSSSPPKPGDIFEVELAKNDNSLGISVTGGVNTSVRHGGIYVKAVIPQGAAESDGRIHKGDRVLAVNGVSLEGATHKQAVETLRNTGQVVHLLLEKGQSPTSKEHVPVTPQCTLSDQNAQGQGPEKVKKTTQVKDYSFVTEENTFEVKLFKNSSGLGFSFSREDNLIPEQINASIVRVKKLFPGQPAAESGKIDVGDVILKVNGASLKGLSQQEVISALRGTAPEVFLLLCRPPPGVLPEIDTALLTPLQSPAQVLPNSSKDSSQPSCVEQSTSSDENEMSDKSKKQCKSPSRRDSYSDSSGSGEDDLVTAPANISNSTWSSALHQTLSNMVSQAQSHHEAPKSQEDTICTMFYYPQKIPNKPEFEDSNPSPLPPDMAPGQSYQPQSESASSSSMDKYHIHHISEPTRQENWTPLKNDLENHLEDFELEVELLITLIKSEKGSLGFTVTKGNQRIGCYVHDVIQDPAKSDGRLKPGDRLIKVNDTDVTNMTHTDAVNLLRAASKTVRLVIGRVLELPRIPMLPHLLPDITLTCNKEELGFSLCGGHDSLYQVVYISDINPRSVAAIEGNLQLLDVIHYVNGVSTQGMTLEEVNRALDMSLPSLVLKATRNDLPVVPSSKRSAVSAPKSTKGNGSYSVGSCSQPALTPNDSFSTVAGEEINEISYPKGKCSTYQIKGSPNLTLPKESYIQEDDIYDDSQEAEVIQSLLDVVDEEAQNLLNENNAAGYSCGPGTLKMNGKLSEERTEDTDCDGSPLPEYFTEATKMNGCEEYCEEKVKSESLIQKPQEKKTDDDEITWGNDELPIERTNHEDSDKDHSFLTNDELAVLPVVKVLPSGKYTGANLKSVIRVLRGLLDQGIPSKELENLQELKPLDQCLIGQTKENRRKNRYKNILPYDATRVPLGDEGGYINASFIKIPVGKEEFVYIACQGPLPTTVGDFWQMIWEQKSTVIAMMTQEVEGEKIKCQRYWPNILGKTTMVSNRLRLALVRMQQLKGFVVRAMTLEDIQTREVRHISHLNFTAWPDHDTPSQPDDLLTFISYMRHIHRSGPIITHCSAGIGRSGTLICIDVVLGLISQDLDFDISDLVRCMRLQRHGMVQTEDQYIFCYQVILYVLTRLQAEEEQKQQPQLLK
Chain of Tyrosine-protein phosphatase non-receptor type 11 (Homo sapiens) (Q06124 whole entry, looked up): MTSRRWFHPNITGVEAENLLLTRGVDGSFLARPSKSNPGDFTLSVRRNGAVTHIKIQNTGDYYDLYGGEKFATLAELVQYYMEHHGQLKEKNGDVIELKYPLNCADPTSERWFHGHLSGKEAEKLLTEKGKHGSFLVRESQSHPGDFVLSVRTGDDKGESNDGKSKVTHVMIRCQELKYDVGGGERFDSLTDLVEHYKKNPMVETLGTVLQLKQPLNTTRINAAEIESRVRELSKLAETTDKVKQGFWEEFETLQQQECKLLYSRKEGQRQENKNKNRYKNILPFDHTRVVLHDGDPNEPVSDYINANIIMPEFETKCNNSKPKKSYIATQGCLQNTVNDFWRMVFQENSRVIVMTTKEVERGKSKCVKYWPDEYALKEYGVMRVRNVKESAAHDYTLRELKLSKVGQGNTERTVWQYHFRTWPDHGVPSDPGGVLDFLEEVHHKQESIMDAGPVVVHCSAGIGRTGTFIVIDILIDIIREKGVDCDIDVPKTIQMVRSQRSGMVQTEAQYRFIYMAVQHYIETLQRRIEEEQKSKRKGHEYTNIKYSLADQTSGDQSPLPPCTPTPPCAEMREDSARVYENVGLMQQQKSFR

Cc1ccc2ncccc2c1
outcome [1]: inactive
outcome [2]: inactive
outcome [3]: inactive

CCc1c(C(=O)NN2CCCCC2)nn(-c2ccc(Cl)cc2Cl)c1-c1ccc(Br)cc1
outcome [1]: inactive
outcome [4]: inactive
AC50 [5]: 0.0976 µM (active)
outcome [3]: inactive
outcome [6]: inactive

C1CCC(SSC2CCCCC2)CC1
outcome [7]: inactive
outcome [8]: inactive

Cc1ccc(C)c(O)c1C
outcome [9]: inactive

O=C(O)Cc1ccccc1Nc1c(Cl)cccc1Cl
outcome [3]: inactive

CC1(C)CC(N=C=O)CC(C)(CN=C=O)C1 (stereo unspecified)
AC50 [5]: 6.77 µM (active)

NCCO
outcome [1]: inactive
outcome [4]: inactive
outcome [8]: inactive

Oc1ccc2ccccc2c1N=Nc1ccccc1
outcome [3]: inactive

COc1ccc(C)cc1N
outcome [3]: inactive

CC(=O)OCCOCCOCCOC(C)=O
outcome [9]: inactive

FC(F)(F)C(F)(F)C(F)(F)C(F)(F)C(F)(F)C(F)(F)CCI
outcome [7]: inactive
outcome [4]: inactive
outcome [2]: inactive
outcome [10]: inactive

CCOC(=O)C(C)(C)Oc1ccc(Cl)cc1
outcome [7]: inactive
outcome [1]: inactive
outcome [4]: inactive
outcome [5]: inactive

CC(C)c1ccc(C(=O)N=C(N)N)cc1S(C)(=O)=O
outcome [6]: inactive

CCCCCCCCCCCCCCCCCC(=O)O
outcome [9]: inactive

Cc1cccc([N+](=O)[O-])c1C
outcome [9]: inactive

COc1cc(-c2nc(NC(=O)c3cc4cc(C)cc(C)c4n3CC(=O)O)sc2CCC2CCCCC2)c(OC)cc1Cl
AC50 [5]: 6.01 µM (active)

O=C(OCCCCCOC(=O)c1ccccc1)c1ccccc1
outcome [2]: inactive
outcome [6]: inactive

CCCc1cc(=O)[nH]c(=S)[nH]1
outcome [5]: inactive

C[C@]12C=CC(=O)C=C1CC[C@@H]1[C@@H]2C(=O)C[C@@]2(C)[C@H]1CC[C@]2(O)C(=O)CO
outcome [3]: inactive

Cc1ccc(C)c(C)c1
outcome [3]: inactive

Cc1nc(-c2ccc3c(c2)CCN(CCC2CCC(NC(=O)/C=C/c4ccc(F)cc4)CC2)CC3)no1 (stereo unspecified)
outcome [4]: inactive

CC(=O)OC/C=C(\C)CCC=C(C)C
outcome [8]: inactive

O=[N+]([O-])C(CO)(CO)CO
outcome [3]: inactive

Cc1nc(C)nc(N2C[C@@H](C)N(c3ccnc([C@@H](C)O)n3)[C@@H](C)C2)n1
outcome [9]: inactive

Nc1ccc2c(c1)C(=O)c1ccccc1C2=O
outcome [2]: inactive
